# In PubChem BioAssay:
# Active and inactive are the calls of the source.
# Test: basal S. cerevisiae growth modulation, no modifier, primary screen, OD600, strain BY4716, 24 h, basal condition (AID 1173)
# Conditions: OD600, 24 h, higher = more signal, called active from +8 up or from −8 down
row,Compound,z-score
1,COCCOC(=O)N1C(=O)[C@@]2(c3cc(C#CCC(C(=O)OC)C(=O)OC)ccc31)[C@H](C(N)=O)[C@H]1C(=O)O[C@H](c3ccccc3)[C@H](c3ccccc3)N1[C@@H]2c1ccccc1OCCO,-0.65 (inactive)
2,C=C(COC)/C(=C/C[C@@H](OC(C)=O)c1cccc(OCCO)c1)c1cnc2ccccc2c1,-7.06 (inactive)
3,CC(C)[Si](C#Cc1ccccc1)(O[C@H](c1ccccc1)c1cn(Cc2ccccc2)nn1)C(C)C,-16.7 (active)
4,C[C@]1(C(=O)O)c2ccccc2C(=O)N(Cc2cc(C(F)(F)F)cc(C(F)(F)F)c2)[C@H]1c1ccc(CO)cc1,0.0491 (inactive)
5,[N-]=[N+]=NCc1ccccc1[C@H]1OC(c2ccc(OCCCO)cc2)=N[C@@]1(CCS(=O)(=O)c1ccccc1)C(=O)NCCN1CCOCC1,0.256 (inactive)
6,C=CC[C@@]1(C(=O)NCCCOC)N=C(c2ccc(OCCCO)cc2)O[C@@H]1c1ccccc1CN=[N+]=[N-],-0.574 (inactive)
7,CC(=O)NCCCC[C@@H]1NC(=O)[C@H]2C[C@@H](C(=O)O)[C@@H](c3cccc(OCCO)c3)N2C1=O,-0.757 (inactive)
8,C=CCNC(=O)[C@H]1[C@@H]2C(=O)O[C@@H](c3ccccc3)[C@@H](c3ccccc3)N2[C@@H](c2ccc(O)cc2)[C@]12C(=O)Nc1ccccc12,-0.842 (inactive)
9,Cc1ccc(S[C@]2(C(=O)NC(C)C)CC(=O)N(Cc3ccccc3)[C@@H]2c2ccc(CO)cc2I)cc1,-2.23 (inactive)
10,COC(=O)c1ccc(OC)c(/C=C\CC(OC(=O)c2ccncc2)c2ccccc2)c1 (stereo unspecified),-2.06 (inactive)
11,COc1ccc([Si](C)(C)[C@H]2[C@H](CC(=O)N(CCO)Cc3ccccc3)O[C@@]3(C(=O)N(Cc4ccc(N5C(=O)c6cccc7cccc5c67)cc4)c4ccccc43)[C@@H]2C)cc1,1.21 (inactive)
12,C=C(C)C1CN([C@H](CO)c2ccccc2)C(=O)/C1=C\c1ccccc1 (stereo partly specified),-5.73 (inactive)
13,C[N+](C)(C)CCCC[C@@H]1NC(=O)[C@H]2C[C@@H](C(=O)NCCCCCN)[C@@H](c3ccc(O)cc3)N2C1=O,-0.589 (inactive)
14,CC(=O)NCCCC[C@@H]1NC(=O)[C@H]2C[C@@H](C(=O)NCCCCCN)[C@@H](c3ccc(O)cc3)N2C1=O,1.26 (inactive)
15,O=C1c2ccccc2[C@](Cc2ccccc2I)(C(=O)NCCN2CCOCC2)[C@H](c2ccc(CO)cc2)N1Cc1ccccc1C(F)(F)F,-1.14 (inactive)
16,CCOC(=O)C[C@H]1[C@H](OC(=O)c2ccc(-c3ccccc3)cc2)[C@@H](NC(=O)c2ccc(-c3ccccc3)cc2)c2cc(OCCCO)ccc2N1C(=O)c1ccccc1,1.36 (inactive)
17,COC(=O)C1=CC(CCCO)=CC(c2ccc(CN3CCCC3)cc2)N(C)C=C1C(=O)OC (stereo unspecified),0.0335 (inactive)
18,CCCC1(C(=O)OC)C=C2C(=C(C(C)C)C(=O)C2C)CN1 (stereo unspecified),1.67 (inactive)
19,C=CCOC(=O)[C@H]1[C@@H]2C(=O)O[C@@H](c3ccccc3)[C@@H](c3ccccc3)N2[C@@H](c2ccc(OCCOC(=O)[C@H]3C[C@H]4C(=O)NCC(=O)N4[C@H]3c3cccc(OCCO)c3)cc2)[C@]12C(=O)Nc1ccc(I)cc12,1.18 (inactive)
20,C=CCNC(=O)[C@H]1[C@@H]2C(=O)O[C@@H](c3ccccc3)[C@@H](c3ccccc3)N2[C@@H](c2ccc(O)cc2)[C@]12C(=O)N(C(=O)OCCOC)c1ccc(C#Cc3ccc(OC)cc3)cc12,0.469 (inactive)
21,CS(=O)(=O)CCOC(=O)C1=CC(CCCO)=CC(C2CC2)N(Cc2sc3ccccc3c2Cl)C=C1C(=O)OCCS(C)(=O)=O (stereo unspecified),-6.21 (inactive)
22,CC(C)(C)OC(=O)CC[C@@]1(C(=O)N2CCOCC2)N=C(c2ccc(OCCCO)cc2)O[C@@H]1c1ccccc1CN=[N+]=[N-],-0.295 (inactive)
23,CN1C(=O)C2C=CC(C(O)c3ccc(I)cc3)N(N(c3ccccc3)c3ccccc3)C2C1=O (stereo unspecified),0.943 (inactive)
24,CC(C)(C)OC(=O)N1[C@@H](C=C(Br)Br)COC1(C)C,-4.13 (inactive)
25,CCCN1C(=O)[C@@]2(c3ccc([N+](=O)[O-])cc3)CC(=O)N(C3CCCCC3)[C@@H]2c2ccc(CO)cc21,1.88 (inactive)
26,C=CCNC(=O)[C@H]1[C@@H]2C(=O)O[C@@H](c3ccccc3)[C@@H](c3ccccc3)N2[C@@H](c2ccc(OCCO)cc2)[C@]12C(=O)N(C(=O)OCCOC)c1ccc(C#CCC(C(=O)OC)C(=O)OC)cc12,1.71 (inactive)
